The values that follow come from PubChem BioAssay AID1508600 (Functional Genomics Laboratory (NCATS/FGL), 2020).

The campaign covered roughly 53,000 sequences. About 3,700 (7%) were called active.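 The calls were made as follows: active = gene knockdowns whose robust z-score for IL-1 alpha signal is at least 2 or at most -2, so actives lie on both sides; inactive = the rest.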 The sample as a whole holds a higher share of actives than the screen did.

The assay can be described thus: Components of the Cytosolic LPS Sensing Pathway: Gene Identification via Genome-wide siRNA Screen.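 Also: robust z of the log signal after scaling to non-targeting control siRNA wells of the plate.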 Conditions: RAW264.7 macrophages, IL-1a HTRF, actives lie on both sides, screened at 100 nM (by protocol), cells primed 5 h with Pam3CSK4 first. Summed up:
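Supernatant IL-1a by HTRF from RAW264.7 cells primed with Pam3CSK4 (5 hours) and transfected with LipidA (24 hour) after 48h siRNA knockdown at 100 nM; cell viability checked with CellTiter-Glo.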
A general note: Time-resolved FRET reads energy transfer from a long-lived donor to a nearby acceptor.
Turning to GGAAAGUGACUGCAUGUUCTT against Pgp, the z-score was -1.3 (inactive).
In the case of GGACUUUCUGAUGGACUUGTT against Sapcd1, the z-score was 1.59 (inactive).
Next, GAUGAAAGCUACAAUGAAGTT against Srpx2: 1.67 (inactive).
Regarding GCAGAACACCGCUGGAAGUTT against Pard3, the z-score was 3.14 (active).
As to GGCAAAAUUUGUGUGCAAATT against Mrc1, the z-score was 1.02 (inactive).
Consider GGGUUUCUUGUUUCUUAGATT against Aldh6a1, for which the z-score is -0.00669 (inactive).
Next, GGAAAACAAGUGGAAAGGGTT against C130071C03Rik: 1.54 (inactive); GCUGGAUUAUUUGAGAGUCTT against Trim62: 2.17 (active); GGUACUUUGGAGAUUGUAATT against Rdh14: -0.462 (inactive).
The value for GUCCUCCAUGAAGAAGCUCTT against Prm3 was -0.953 (inactive); that for GGUGUUUCAUAAGAAGGAATT against 1700010H22Rik was -1.01 (inactive).
For GCCUAGACAAUGGUGACCUTT against Nsfl1c, the z-score was -0.772 (inactive).
Turning to CCAACAAUUCUGCCAAGACTT against Arrb2, the z-score is -2.57 (active).
For the sequence GGAGAGCAGAUGUGAUUCUTT against Mrm2, the z-score is -0.561 (inactive).
On to GCUGUUGGUUUCUACUCACTT against Adam21, for which the z-score is -0.0536 (inactive).
For GGAGCUUCUCAUGACCUUUTT against Mettl21e, the z-score was 0.307 (inactive).
GGAUAUCCUUACAAGGACCTT against Tmco3: the z-score was -0.646 (inactive).
GGCUGUUUUUACCCUACUUTT against Vmn1r72: the z-score is -0.441 (inactive).
Regarding GGAUCAAUGCACCUUCCAATT against Gpr85, the z-score was 1.61 (inactive).
The value for AACCAUUCAGGAGAAAGCCTT against Lce1a1 was -3.05 (active); that for GGAAGAAAAAAAAUCUCCATT against Frmd3 was 0.577 (inactive); that for GGUGUCAACAUUGCAUACUTT against Gatad2b was 1.62 (inactive).
With GUAGUAACCAGAUCUUAUATT against Vmn1r29, the z-score was 0.496 (inactive).
The value for GGAAAUAUGUGUCCGCACUTT against Mfap2 was -0.0699 (inactive); that for GCGUAUUCAGCUGGGAUAGTT against Marveld2 was -2.42 (active); that for GCUUGUAGGUGGAUACAUGTT against Slc30a4 was -0.161 (inactive).
As for GGAUGAGAGGUAAAGUAACTT against Nptxr, the z-score was 0.802 (inactive).
For GGAUGAAUAUGGUGUUUCUTT against Rnf138, the z-score is -2.23 (active).
On to GGAUGAACAACUCUAGGCCTT against Mafk, for which the z-score was -0.736 (inactive).
Consider GCUCUUGAUGUUUAGAGUUTT against Usp17lf, for which the z-score was 0.345 (inactive).
